The values below come from PubChem BioAssay.

The nature of assay [1]: A549 cell viability effects, profiling panel, calcein-AM fluorescence, 48 h, basal (AID 1162). Conditions: higher = more signal.
The nature of assay [2]: adipocyte viability effects, profiling panel, cell-based, 3T3-L1 adipocytes, calcein-AM fluorescence, 48 h, basal (AID 1163). Conditions: 3T3-L1 adipocytes viability, higher = more signal.
The nature of assay [3]: HepG2 cell viability effects, profiling panel, calcein-AM fluorescence, 48 h, basal (AID 1164). The following applies: higher = more signal.
Assay [4] in a line: MM1S cell viability effects, profiling panel, calcein-AM fluorescence, 48 h, basal (AID 1165).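 Further: viability of MM1S multiple myeloma cells under basal unstimulated conditions.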 The following applies: higher = more signal.
Assay [5] is described as follows: basal RPMI8226 viability, no added stimulus, profiling panel, cell-based, calcein-AM fluorescence, 48 h, PK04 Diversity Set (AID 1166).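 Further: cells grown under basal conditions without added stimulus.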 The following applies: RPMI8226 myeloma viability, higher = more signal.
Assay [6] in a line: basal HepG2 mitochondrial membrane potential changes, profiling panel, cell-based, JC-1 fluorescence, 24 h, 100 nL compound (AID 1167). Conditions: higher = more signal.
A short description of assay [7]: basal 3T3-L1 adipocyte mitochondrial potential changes, profiling panel, cell-based, JC-1 fluorescence, 3T3-L1 adipocytes, 24 h, 100 nL compound (AID 1168). Conditions: JC-1 mitochondrial fluorescence, higher = more signal, called active from +8 up or from −8 down.
Assay [8] can be described thus: basal RPMI8226 mitochondrial membrane potential changes, profiling panel, cell-based, JC-1 fluorescence, 24 h, 100 nL compound (AID 1169). The following applies: RPMI8226 myeloma, JC-1 mitochondrial potential fluorescence, higher = more signal.
A short description of assay [9]: basal MM1S mitochondrial membrane potential changes, profiling panel, cell-based, JC-1 fluorescence, 24 h, 100 nL compound (AID 1170). The following applies: higher = more signal.
The nature of assay [10]: A549 lung cancer cell viability effects, profiling panel, resazurin fluorescence, 24 h, PK04 Diversity Set (AID 1171). Conditions: higher = more signal, called active from +8 up or from −8 down.

Active and inactive are the calls of the source.
Further: test concentration not given here.

Turning to `CC(C)[Si]1(C(C)C)OCc2cc(C3CC3)nc(-c3ccccc3)c21`, the z-score was 0.0145 in assay [1]; 1.06 in assay [2]; -0.899 in assay [3]; -0.319 in assay [4]; -1.54 in [5]; -0.012 in assay [6]. In addition, the z-score in assay [7] was 1.6 (inactive); in [8] it was -0.373; in assay [9], 0.542; in [10] it was 1 (inactive).

Turning to `COCCOC(=O)N1C(=O)[C@@]2(c3cc(C#CC4(O)CCCCCC4)ccc31)[C@H](C(=O)N1CCCCCCC1)[C@H]1C(=O)O[C@H](c3ccccc3)[C@H](c3ccccc3)N1[C@@H]2c1ccc(O)cc1`, the z-score was -0.475 in assay [1]; 2.45 in assay [2]; -0.0416 in assay [3]; -0.747 in assay [4]; -0.733 in assay [5]; -0.355 in assay [6]. The z-score is 1.16 (inactive) in assay [7], -0.861 in assay [8], -0.219 in [9] and 0.627 (inactive) in [10].

Regarding `O=C1C[C@@](C(=O)NC2CC2)(c2ccc([N+](=O)[O-])cc2)[C@@H](c2ccc(CO)cc2I)N1CC12CC3CC(CC(C3)C1)C2`, the z-score in assay [1] is -2.31; in assay [2], -0.375; in [3], -5.04; in assay [4] it was -3.83; in assay [5] it was -4.33; in [6], -2.32. The z-score is -0.869 (inactive) in assay [7], -1.02 in assay [8], -2.4 in assay [9] and -3.35 (inactive) in assay [10].

As to `C=CCN1C(=O)[C@@]2(O[C@@H](CCn3cc([C@H](O)c4ccccc4)nn3)[C@H]([Si](C)(C)c3ccc(OC)cc3)[C@H]2C)c2cc(N3CCOC3=O)ccc21`, the z-score is -0.873 in assay [1]; 3.06 in assay [2]; -1.2 in assay [3]; -1.81 in assay [4]; -1.93 in assay [5]; 1.09 in assay [6]. Moreover, the z-score in assay [7] is 1.92 (inactive); in assay [8], -0.376; in assay [9] it was 0.753; in assay [10] it was -1.97 (inactive).

On to `CC(c1ccccc1)C(O)C1C=CC2C(=O)N(C)C(=O)C2N1N(c1ccccc1)c1ccccc1` (stereo not given), for which the z-score in [1] is -0.279; in assay [2], -1.94; in assay [3] it was 0.919; in assay [4] it was 0.455; in assay [5], 0.427; in [6] it was -0.288. The z-score in [7] is -1.37 (inactive); in assay [8], -0.17; in assay [9], -0.939; in assay [10], -0.346 (inactive).

As to `Cc1ccc(N2C(=O)c3ccccc3[C@@H](C(=O)NCc3ccccc3)[C@@H]2c2ccc(CO)cc2)nc1`, the z-score in assay [1] is 1.08; in assay [2], 1.14; in assay [3] it was -0.296; in assay [4] it was 0.2; in [5] it was 1.18; in assay [6] it was 0.532. For the same compound, the z-score in [7] was 1.07 (inactive); in assay [8] it was 0.0567; in [9], 0.202; in assay [10] it was 0.737 (inactive).

In the case of `Cc1ccccc1C(O)C1C=CC2C(=O)N(c3ccccc3)C(=O)C2N1Nc1ccc(C#N)cc1` (stereo not given), the z-score in assay [1] is 0.916; in [2], -0.175; in assay [3] it was 2.03; in [4] it was -0.113; in assay [5], 0.0872; in assay [6] it was 0.258. Moreover, the z-score in assay [7] is -1.55 (inactive); in assay [8], -0.472; in assay [9], 0.99; in assay [10] it was 0.682 (inactive).

As for `C=CCOC(=O)[C@@H]1[C@H]2C(=O)O[C@H](c3ccccc3)[C@H](c3ccccc3)N2[C@H](c2ccc(OCCOC(=O)[C@H]3C[C@H]4C(=O)N[C@@H](CCCCNC(C)=O)C(=O)N4[C@H]3c3ccc(O)cc3)cc2)[C@@]12C(=O)Nc1ccc(I)cc12`, the z-score in assay [1] is -0.778; in assay [2], -0.796; in assay [3] it was -0.931; in [4], -0.989; in [5], 0.572; in [6], -0.422. The z-score was 0.725 (inactive) in [7], -0.324 in assay [8], -0.99 in assay [9] and 0.213 (inactive) in assay [10].

As for `COc1cccc([C@H]2N[C@H](C(=O)O)CC[C@@H]2C)c1`, the z-score in assay [1] was 0.0912; in [2] it was 2.03; in [3], -0.175; in assay [4], 0.543; in [5] it was -1.36; in [6], 1.16. The z-score in [7] was 0.75 (inactive); in assay [8], -0.358; in assay [9] it was 0.632; in assay [10], -0.336 (inactive).

For `O=C(NCc1ccccc1)[C@@]1(CCS(=O)(=O)c2ccccc2)COC(c2ccc(OCCCO)cc2)=N1`, the z-score is 1.29 in assay [1]; 0.897 in [2]; -0.0721 in [3]; -2.26 in [4]; -0.256 in [5]; 1.61 in assay [6]. Also, the z-score in assay [7] is 1.11 (inactive); in [8], -0.263; in [9], -0.944; in assay [10] it was -0.335 (inactive).

`COC(=O)[C@@]1(Cc2ccc(OC)cc2)[C@H]2c3cc(C(=O)N(C)C)n(Cc4ccc(C)c(F)c4F)c3C[C@H]2CN1C(=O)c1ccccc1`: the z-score was -1.81 in assay [1]; -0.484 in assay [2]; -1.15 in assay [3]; -1.34 in assay [4]; -1.5 in assay [5]; 0.00937 in assay [6]. Also, the z-score was -0.589 (inactive) in [7], 0.817 in assay [8], -1.3 in [9] and 1.41 (inactive) in assay [10].

For `CCCCCCc1nc(-c2cc(C)c(OC)c(C)c2)cc2c1[Si](C(C)C)(C(C)C)O[C@H]2c1ccccc1`, the z-score is 0.723 in assay [1]; -0.185 in [2]; -0.59 in [3]; -0.0523 in [4]; -0.942 in assay [5]; 0.201 in assay [6]. Moreover, the z-score is -0.152 (inactive) in assay [7], 0.77 in [8], -0.683 in [9] and 0.732 (inactive) in [10].
